Data on 62 compounds can be found in PubChem BioAssay AID1822 (The Scripps Research Institute Molecular Screening Center, 2009).

Each structure is given as a SMILES string. Out of some 290,000 compounds screened, about 3,500 (1.2%) were called active. The entries come from a sample that favours actives as a whole. Values without a mark were called inactive.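 Rule for the calls: active = inhibition above the campaign mean inhibition over all tested compounds plus 3 SD (cut at about 28% in these data); inactive = the rest.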

The subject of the test is M18 aspartyl aminopeptidase (Plasmodium falciparum 3D7). As to the kind of experiment: PfM18AAP inhibitors, malaria aminopeptidase, primary screen, biochemical, QFRET, recombinant enzyme (AID 1822).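 Note: 0% = plate median of test compound wells and 100% = 2 mM ZnCl2.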 Particulars: H-Glu-NHMec fluorogenic cleavage, at 7.35 µM, stronger effect = higher value.
As to `O=C(OCc1ccc([N+](=O)[O-])cc1)C1CC(=O)N(Cc2ccccc2Cl)C1` (configuration not stated), the inhibition is -11.3%. Then `O=C(CSC1=NCCS1)Nc1nc(-c2ccccc2)cs1`, with 4.17%; and `C#CCOc1ccc(/C=C2/C(=O)NN(c3ccccc3)C2=O)cc1OC`, with 22%. Take `COc1cc(/C=N/Nc2ccc(C)cc2)cc(Br)c1O`: the inhibition is 18.2%. Then `N#Cc1cccc(CN2CCC(=O)N([C@H](CO)c3ccccc3)CC2)c1`, with -11.8%. The figure for `Cc1cc(-c2ccc(/C=N/n3cnnc3)o2)c([N+](=O)[O-])cc1C` is 44.5% (active); for `Cc1ccc2nc(-c3ccncc3)cc(C(=O)Nc3ccncc3)c2c1` it is 1.48%; for `CCN(CC)S(=O)(=O)c1cc([N+](=O)[O-])ccc1N=Nc1c(O)n(C)c2ccccc12` it is -3.78%. In the case of `O=C(Nc1ccc(C(=O)NCc2ccccc2Cl)cc1)C1=CSCCO1`, the inhibition is 2.51%.

On to `ONC(=Nc1ccc(Cl)cc1)c1ccccc1Cl`, for which the inhibition is 18.2%. Consider `COc1ccccc1-c1nnc(SCC(=O)Nc2cc(C)on2)o1`, for which the inhibition is 39.2% (active). The figure for `COc1ccc(S(=O)(=O)N2CCC(C(=O)NCCC(=O)NCc3cccc(OC)c3)CC2)cc1` is -4.58%; for `CC(=O)c1cnc(Nc2nc(C)c3cc(C)ccc3n2)nc1C` it is 1.6%; for `CC(C)(C)NC(=O)C(c1ccncc1)N(C(=O)CNC(=O)c1ccco1)c1ccc2c(c1)OCO2` (configuration not stated) it is 35% (active). The figure for `CC(=O)Nc1ccc(Nc2c3ccccc3nc3ccccc23)cc1` is 4.35%; for `CCOc1ccc(CCNC(=O)CCc2nnc3ccc(N4CCCC4)nn23)cc1OCC` it is -5.76%; for `O=C1CC(c2ccccc2)=NN1c1ccc([N+](=O)[O-])cc1` it is 0.8%. The figure for `CSCC[C@H](NC(=O)N1CCn2c1nc1ccccc12)C(=O)NC1CCCCC1` is 2.15%; for `CCS(=O)(=O)c1cc([N+](=O)[O-])c(Sc2ccccc2N)s1` it is 38.9% (active). As for `CCn1c(CNS(=O)(=O)c2ccc(Cl)cc2)n[nH]c1=S`, the inhibition is 31.8% (active). As to `O=C(NCCN1CCOC1=O)C1CCC(=O)N(CCc2ccc(Cl)cc2)C1` (configuration not stated), the inhibition was -13.3%. The figure for `CC(C)N1CCC(N2CCN(Cc3cccnc3)CC2CCO)CC1` (configuration not stated) is 4.35%; for `COc1ccc2c(c1)C(C)=CC(C)(C)N2C(=O)CNCc1ccc2c(c1)OCO2` it is 12.3%; for `Cc1ccccc1Nc1nnc(SCC(=O)c2cc3ccccc3o2)s1` it is 28.2% (active).

Take `CC(C)=C(NC(=O)c1ccccc1)C(=O)N/N=C(\C)c1ccccc1O`: the inhibition was -2.21%. Then `O=[N+]([O-])c1cccc(S(=O)(=O)NCc2ccccn2)c1`, with -8.77%; and `COc1ccccc1NC(=O)c1ccc(N2CC3CC(C2)c2cccc(=O)n2C3)c(NC(=O)c2cccnc2)c1` (configuration not stated), with 29.5% (active). Then `C/C(=N\NC(=O)c1ccc(C)cc1)C1C(=O)c2ccccc2C1=O`, with 9.83%; and `Cc1[nH]c(C)c(S(=O)(=O)N2CCC(C)CC2)c1C(=O)N1CCCC1`, with -4.62%. The figure for `C=CCC1(CC=C)CCCN1C(=O)c1cc(COc2ccc(-n3cncn3)cc2)on1` is -14.1%; for `O=C(COC(=O)c1ccc(N2CCCC2=O)cc1)c1ccc(OC(F)F)cc1` it is 0.74%; for `Cc1occc1C(=O)N/N=C/c1ccc(-c2cccc([N+](=O)[O-])c2)o1` it is 9.99%. For `COc1ccc(C2/C(=C(/O)c3ccc4c(c3)CC(C)O4)C(=O)C(=O)N2Cc2ccncc2)cc1` (configuration not stated), the inhibition was 16.6%. Then `O=C(CN1CCCC1)Nc1sc2c(c1C(=O)Nc1ccccc1)CCCC2`, with 7.15%; and `Cc1ccc(S(=O)(=O)N/N=C\c2cc3c(cc2[N+](=O)[O-])OCO3)cc1`, with 51.5% (active). Take `Cc1ccc(C)c(NC(=O)CCC(=O)N/N=C2/CC(=O)CC(C)(C)C2)c1`: the inhibition is -1.68%. Then `Cc1c(NC(=O)Nc2ccccc2Cl)sc(=S)n1C`, with 4.48%. The figure for `O=S(=O)(c1ccc(NC(=S)NN=C(C2CC2)C2CC2)cc1)N1CCOCC1` is 34.2% (active). On to `CCCCN1C(=O)C(C)=C(C)C1OCCc1ccc(OC)c(OC)c1` (configuration not stated), for which the inhibition was -8.94%. For the compound `O=C(Nc1cc(N2CCOCC2)ncn1)NC1(C(F)(F)F)Oc2ccc(Cl)cc2O1` (configuration not stated), the inhibition is 89.4% (active). `COc1ccc(CCNC(=O)c2ccc(CS(=O)(=O)c3ccc(Br)cc3)o2)cc1OC`: the inhibition was -0.17%. The figure for `CCOC(=O)c1c(-c2ccccc2)oc2cc(Br)c(O)c(C=O)c12` is 28.4% (active); for `O=C1C2CCCN2C(=O)N1CCCCN1CCN(c2cccc(C(F)(F)F)c2)CC1` (configuration not stated) it is -6.19%; for `COc1cc(SC#N)ccc1N=Cc1c(C)[nH]n(-c2ccc(C)cc2)c1=O` it is -5.1%.

On to `c1ccc2sc(NN=C3CCCC3)nc2c1`, for which the inhibition was 43.7% (active).

Take `COc1ccc(N2CCN(C(=O)Cn3cnc4sc(C)c(S(=O)(=O)N5CCOCC5)c4c3=O)CC2)cc1`: the inhibition was 2.52%. `CC1CCN(C(=O)c2ccc(CSc3ccc(Cl)cc3)cc2)CC1`: the inhibition was -3.98%. The figure for `S=c1[nH]nc(-c2ccco2)n1/N=C/c1ccccc1` is 19.4%. The figure for `O=C(Nc1ccccc1)c1ccco1` is 2.58%; for `O=C(NNc1c2ccccc2nc2ccccc12)c1cc2ccccc2cc1O` it is 1.24%; for `CCn1c(SCC(=O)N/N=C/c2ccncc2)nc2ccccc21` it is -5.49%.

Consider `CCOC(=O)[C@H]1[C@H]2COc3cc(OC)ccc3[C@@H]2N2C(=O)N(c3ccc(Br)cc3)C(=O)[C@@]12C`, for which the inhibition was 8.12%.

Consider `COCCn1c(SCc2nnc(-c3ccc(OC)c(OC)c3)o2)nc2sc3c(c2c1=O)CCC3`, for which the inhibition is -13.2%. The figure for `Cc1cc(C)nc(NS(=O)(=O)c2ccc(N3C(=O)C4CCCCC4C3=O)cc2)n1` (configuration not stated) is -7.47%; for `CC(C)OC(=O)c1c(NC(=O)c2ccco2)sc2c1CCCC2` it is -7.19%. Then `CSc1n[nH]c(=S)n1N`, with 32.7% (active); and `O=C(CCN1C(=O)/C(=C/c2cccs2)SC1=S)NNC(=O)c1cccc(O)c1`, with -2.41%; and `O=C(C1CCCO1)N1CCN(S(=O)(=O)c2ccc(Br)cc2)CC1` (configuration not stated), with -7.44%. The figure for `Cc1ccc(CNC(=O)[C@@H](NC(=O)Cc2ccccc2)C(C)C)cc1` is 5.66%. Regarding `Cc1cc(C)n(-c2ccc(NC(=O)C3CCCCN3C(=O)c3cccs3)cc2)n1` (configuration not stated), the inhibition is 10.7%. The figure for `COc1ccc(OC)c(Nc2nc(-c3ccc(O)c(O)c3)cs2)c1` is 56.5% (active); for `COc1ccc2oc(=O)cc(-c3cc4ccccc4o3)c2c1` it is 21.1%.
